Measured values published in PubChem BioAssay AID2147 (National Center for Advancing Translational Sciences (NCATS), 2009).
In all, about 230,000 compounds went through this assay and about 3,600 (1.6%) were called active. Roughly 15% stayed inconclusive and do not appear here. The call rests on the fitted dose curve; in most records, active means well fitted inhibition curve with a large enough effect (not every such curve was filed as active); inconclusive means small, poorly fitted or top-dose-only effect, or another doubt; inactive means no such curve, though single readings can be large or run the other way. This excerpt belongs to a sample that is enriched for actives.

molecular target: Lysine-specific demethylase 4E (Homo sapiens) (UniProt B2RXH2); test: qHTS Assay for Inhibitors of Human Jumonji Domain Containing 2E (JMJD2E); settings: JMJD2E catalytic domain, FDH-coupled NADH fluorescence (FDH is formaldehyde dehydrogenase); series mostly up to 57.1 µM; activity change, negative = inhibition: at the top concentration
Sequence (B2RXH2 1-337 limits assumed): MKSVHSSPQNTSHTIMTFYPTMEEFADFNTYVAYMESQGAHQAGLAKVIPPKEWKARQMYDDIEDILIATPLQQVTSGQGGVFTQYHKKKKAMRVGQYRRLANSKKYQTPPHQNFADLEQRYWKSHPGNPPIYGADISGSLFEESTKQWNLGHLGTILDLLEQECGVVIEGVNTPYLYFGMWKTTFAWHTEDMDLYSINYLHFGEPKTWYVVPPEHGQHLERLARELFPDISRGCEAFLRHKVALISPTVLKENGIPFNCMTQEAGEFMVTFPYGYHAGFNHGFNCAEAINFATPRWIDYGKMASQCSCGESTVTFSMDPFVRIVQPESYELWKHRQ
Text: Assay Provider: Structural Genomics Consortium [SGC] Screening Center PI: Austin, C.P. Screening Center: NIH Chemical Genomics Center [NCGC] The fine interplay among methylation states of several lysine residues on the tails of histone proteins is a major determinant of the transcriptional state of the associated DNA coding regions and is commonly referred to as the histone code. Histone lysine demethylases catalyze the removal of methyl groups from methylated lysine sidechains on histones H3 and H4, thus antagonizing the reactions catalyzed by histone lysine methyltransferases. […] In search for novel inhibitors of JMJD2E demethylase, a member of the largest set of histone demethylases belonging to the Fe(II) and 2-oxoglutarate oxygenase (2OG) superfamily, we performed a quantitative high-throughput screen (Inglese 2006) by using an assay which utilizes a trimethylated peptide substrate corresponding to a fragment of histone H3 (sequence ARKme3STGGK) with detection of the formaldehyde co-product in real time by a formaldehyde dehydrogenase (FDH) coupled reaction. FDH catalyzes oxidation of formaldehyde to formic acid with the concomitant reduction of the non-fluorescent beta-nicotinamide adenine dinucleotide hydrate (NAD+) cofactor to the fluorescent NADH co-product. References: Inglese, J., Auld, D., Jadhav, A., Johnson, R., Simeonov, A., Yasgar, A., Zheng, W. and Austin, C. Proc Natl Acad Sci USA 2006, 103, 11473-11478. N. R. Rose, S. S. Ng, J. Mecinovic, B. M. Lienard, S. H. Bello, Z. Sun, M. A. McDonough, U. Oppermann and C. J. Schofield, J Med Chem, 2008, 51, 7053-7056. Sakurai, M., Rose, N., Schultz, L., Quinn, A., Jadhav, A., Ng, S., Oppermann, U., Schofield, C.J. and Simeonov, A. Mol BioSystems 2009, in press. S. Michael, D. Auld, C. Klumpp, A. Jadhav, W. Zheng, N. Thorne, C. Austin, J. Inglese and A. Simeonov, Assay Drug Dev Technol, 2008, 6, 637-657.
Reagents and Controls: Ferrous ammonium sulfate, (+)-sodium L-ascorbate, beta-nicotinamide adenine dinucleotide hydrate (NAD+), Tween-20, formaldehyde dehydrogenase from P. putida (FDH), and disodium 2-oxoglutarate were from Sigma (St. Louis, MO). Black solid-bottom 384-well or 1,536-well assay plates were from Greiner Bio-One (Monroe, NC). Enzyme was supplied by Prof. Udo Oppermann, SGC-Oxford. The catalytic domain of human JMJD2E (residues 1-337) was produced as an N-terminally His6-tagged protein in E. coli, and purified by Ni-affinity chromatography and size-exclusion chromatography, and stored in HEPES 50 mM/ NaCl 500 mM pH 7.5, as reported in Rose 2008. The trimethylated histone peptide substrate ARK(me3)STGGK was synthesized and HPLC-purified by the Tufts University Core Facility (Boston, MA). Substrate solution (Sakurai 2009) contained 50 uM ARK(me3)STGGK, 0.00025 U/uL FDH, 50 uM 2-oxoglutarate, 250 uM NAD+, 1 mM ascorbate, and 10 uM ferrous ammonium sulfate. Controls and plate map: Buffer (150 mM HEPES pH 7.5 containing 0.01% Tween-20) in columns 3 and 4 as negative control (no enzyme) and 100 nM JMJD2E final concentration in columns 1,2, and 5-48. Assay Steps: Enzyme and buffer solutions (3 uL) were dispensed into a 1,536-well Greiner black solid-bottom assay plate. The library compounds (23 nL) were transferred using a Kalypsys pintool equipped with 1,536-pin array. The plate was incubated at room temperature (15 min), and then a 1 uL aliquot of substrate solution was added to initiate the reaction. The plate was transferred to ViewLux imager where an initial reading using standard UV optics (Ex 340 nm, Em 450 nm) was obtained. The plate was then removed from the reader, incubated for 30 minutes at room temperature, and returned to the reader for a second fluorescence reading. A fully automated robotic screening system (Kalypsys Inc, San diego, CA) was used to perform the above steps as described previously (Michael 2008). […]
Further: nearly all actives have a fitted effect of over 50% in size.
Potency means the concentration at half of the fitted maximal effect.
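Wherever activity change, negative = inhibition is given: 0% = wells with enzyme and -100% = buffer wells without enzyme.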

| SMILES | activity change, negative = inhibition | Potency |
| --- | --- | --- |
| Cc1ccc(C(=O)NCC(=O)OCC(=O)Nc2cccc(S(=O)(=O)N3CCCC3)c2)cc1C | 2.45% (inactive) |  |
| O=C(NCC(c1cccs1)N1CCOCC1)c1cc(-c2ccccn2)nc2ccccc12 (stereo not drawn) | -21.6% (inactive) |  |
| Oc1ccc(/C=N/NC2=NCCCCC2)c(O)c1 |  | 22.4 µM (active) |
| CN1CCN(C2=NCCO2)CC1 | 11.8% (inactive) |  |
| CC(C)[C@@H](CC(=O)N[C@@H]1CCNC[C@H]1C(=O)N[C@H](CC(=O)N[C@@H](CCC(=O)O)CC(=O)O)Cc1ccccc1)NC(=O)C[C@H](CO)NC(=O)[C@@H]1CNCC[C@H]1N | -2.84% (inactive) |  |
| Nc1ccc(N=Nc2ccccc2Cl)c(N)n1 | -0.968% (inactive) |  |
| Cc1cc(N2CCN(c3ccccc3)CC2)nc(N2CCOCC2)n1 | 3.11% (inactive) |  |
| CC(C)(C)C(=O)/C(C#N)=C/c1ccc(O)cc1 | -3.99% (inactive) |  |
| CCC(=O)/C=C1\Sc2ccccc2N1CC | -12.4% (inactive) |  |
| O=C(Nc1n[nH]c(C(F)(F)F)n1)c1cccs1 | 5.52% (inactive) |  |
| Cc1cccc(C)c1NC(=S)N(Cc1cccnc1)Cc1ccccc1Cl | 2.9% (inactive) |  |
| COc1ccc(/C=C/C(=O)Nc2ccc(C)cc2)cc1S(=O)(=O)N1CCOCC1 | 1.97% (inactive) |  |
| Nc1cccc(S(=O)(=O)Nc2ccc(SC(F)F)cc2)c1 | 0.195% (inactive) |  |
| CCOC(=O)c1cn[nH]c1NC(=S)Nc1ccccc1 | -9.9% (inactive) |  |
| CCNC(=O)c1c(O)c2cccc3c2n(c1=O)CC3 |  | 3.16 µM (active) |
| CC(C)(C)c1ccc(/C=C2\Oc3c(ccc(O)c3CN3CCN(CCO)CC3)C2=O)cc1 |  | 14.1 µM (active) |
| CSc1c(SCc2ccccc2)cnn(Cc2ccccc2)c1=O |  | 12.6 µM (active) |
| OCCC1CN(Cc2cnc(-c3ccccc3)s2)CCN1CCc1ccccc1 (stereo not drawn) | -7.27% (inactive) |  |
| CN(C)C(=O)c1nc2ccc(Cl)cn2c1CNCc1cccc(OC(F)(F)F)c1 | -3.13% (inactive) |  |
| O=C(CCS(=O)(=O)c1ccccc1Cl)Nc1ccc(S(=O)(=O)Nc2ncccn2)cc1 | -0.745% (inactive) |  |
| O=C(O)CC/C(=N\NC(=O)c1ccc(F)cc1)c1ccc(Br)cc1 | 26.4% (inactive) |  |
| Cc1c(C)c(C)c2[nH]c(=S)[nH]c2c1C | 5.54% (inactive) |  |
| Cc1ccc2cc(/C=N/NC(=O)[C@@H]3CCCN3)c(Cl)nc2c1 | -2.24% (inactive) |  |
| Cc1ccc(NNC(=O)c2c(F)cccc2Cl)cc1Cl | -12.8% (inactive) |  |
| NC(=O)C1(C(N)=O)OC1c1ccc(Cl)cc1Cl (stereo not drawn) | 0.802% (inactive) |  |
| CCOC(=O)CSc1nc(C)c(Oc2ccc(Cl)cc2Cl)c(=O)[nH]1 | 3.14% (inactive) |  |
| COc1ccc(C(=O)C2CCCN(C(=O)c3cnsn3)C2)c(C)c1 (stereo not drawn) | 1.42% (inactive) |  |

| SMILES | activity change, negative = inhibition | Potency |
| --- | --- | --- |
| CCC(C)NC(=O)C1c2ccccc2Oc2ccccc21 (stereo not drawn) | -12.8% (inactive) |  |
| CCOC(=O)c1ccc(N=C2SC(C(=O)NC)CC(=O)N2CCc2ccccc2)cc1 (stereo not drawn) | -2.87% (inactive) |  |
| CCOC(=O)C1=C(c2ccccc2)NC(=S)NC1c1ccc(Cl)cc1 (stereo not drawn) | -5.72% (inactive) |  |
| Cc1cc(C)nc(S/C=C/C(=O)c2ccccc2)n1 | 10% (inactive) |  |
| CCOC(=O)NC(=O)/C(C#N)=C\c1ccccc1 | 8.09% (inactive) |  |
| O=S(=O)(Nc1n[nH]c(C(F)(F)F)n1)c1ccccc1 | -3.67% (inactive) |  |
| COc1cc(C2C(C#N)=C(C)NC3=C2C(=O)CC(C)(C)C3)ccc1O (stereo not drawn) |  | 12.6 µM (active) |
| CC(C)C1N=C2c3ccccc3N=C(SCC(=O)c3ccc(O)c(O)c3)N2C1=O (stereo not drawn) |  | 25.1 µM (active) |
| C#CCNc1ccc(C(=O)OCC)cc1 | -3.79% (inactive) |  |
| Cc1nnsc1C(=O)N/N=C/c1ccccc1Cl | 2.37% (inactive) |  |
| Cn1nc(C(F)(F)F)cc1C(=O)O | -0.937% (inactive) |  |
| CCOC(=O)N1CCN(C(=O)CSc2ccc(Cl)cc2)CC1 | -1.41% (inactive) |  |
| Nc1ccccc1Sc1ccc(C(F)(F)F)cc1[N+](=O)[O-] | -29.3% (inactive) |  |
| O=c1c(-c2ccc(Cl)cc2)[n+]([O-])c2ccccc2n1OCc1nc2ccccc2[nH]1 | -4.14% (inactive) |  |
| COc1ccc(COCC(O)CN2CCC(C(N)=O)CC2)cc1 (stereo not drawn) | -0.742% (inactive) |  |
| COC(=O)N(NC(=O)C(O)(C(C)C)C(C)C)c1ccccc1 | 2.87% (inactive) |  |
| Cc1coc(C)c1C(=O)CC1(O)C(=O)N(C)c2ccc(Cl)cc21 (stereo not drawn) | -3.58% (inactive) |  |
| Nn1c(SCc2ccccc2)nnc1C1CCCCC1 | -0.349% (inactive) |  |
| O=C1C(c2ccccn2)=[N+]([O-])c2ccccc21 |  | 12.6 µM (active) |
| CCCN(C/C=C\I)[C@@H]1CCc2cccc(O)c2C1 |  | 28.2 µM (active) |
| CC(C)(C)C(=O)Nc1c(Br)c(C2CC2)nn1-c1ccccc1 | 3.79% (inactive) |  |
| CC(C)(C)c1cc(C(=O)N/N=C/c2ccc([N+](=O)[O-])s2)n[nH]1 | 0.226% (inactive) |  |
| COCCNC(=O)/C(C#N)=C/c1cccc(OCc2ccccc2)c1 | -8.01% (inactive) |  |
| Cc1nc(C(=O)N2CCCC(C(=O)c3ccc(Cl)cc3)C2)cs1 (stereo not drawn) | 10.1% (inactive) |  |
| CCOCCCNCc1cc(Br)ccc1OCC | -8.97% (inactive) |  |
| N#C/C(=C\c1ccc(O)c(O)c1)C(N)=O |  | 7.08 µM (active) |
